For experiment [1], the target named is rat Glutamate Metabotropic Receptor 5 (MGluR5), Grm5 (gene 24418) (UniProt P31424). Put plainly: NVS_GPCR_rmMGluR5: NovaScreen (NVS) G Protein-Coupled Receptor Assay for rat Glutamate Metabotropic Receptor 5 (MGluR5) (AID 2283307). The method, boiled down:
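Compounds first screened in duplicate at 25 uM, then in concentration series up to 50 uM if over threshold. Radioligand displacement on rat whole-brain membranes, filtration and scintillation counting after 1.5 h; binding loss relative to DMSO.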

The target of experiment [2] is rat Neurokinin-3 Receptor (NK3), Tacr3 (gene 24808) (UniProt P16177). The experiment can be described thus: NVS_GPCR_rNK3: NovaScreen (NVS) G Protein-Coupled Receptor Assay for rat Neurokinin-3 Receptor (NK3) (AID 2283310). Put shortly: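 Filter-based radioligand displacement on rat cortex membrane preparations, read by scintillation 2 h post-dose. Chemicals first tested in duplicate at 25 uM; actives followed up in concentration series with a 50 uM maximum.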
Chain of rat Neurokinin-3 Receptor (NK3), Tacr3 (gene 24808) (P16177 whole entry, looked up): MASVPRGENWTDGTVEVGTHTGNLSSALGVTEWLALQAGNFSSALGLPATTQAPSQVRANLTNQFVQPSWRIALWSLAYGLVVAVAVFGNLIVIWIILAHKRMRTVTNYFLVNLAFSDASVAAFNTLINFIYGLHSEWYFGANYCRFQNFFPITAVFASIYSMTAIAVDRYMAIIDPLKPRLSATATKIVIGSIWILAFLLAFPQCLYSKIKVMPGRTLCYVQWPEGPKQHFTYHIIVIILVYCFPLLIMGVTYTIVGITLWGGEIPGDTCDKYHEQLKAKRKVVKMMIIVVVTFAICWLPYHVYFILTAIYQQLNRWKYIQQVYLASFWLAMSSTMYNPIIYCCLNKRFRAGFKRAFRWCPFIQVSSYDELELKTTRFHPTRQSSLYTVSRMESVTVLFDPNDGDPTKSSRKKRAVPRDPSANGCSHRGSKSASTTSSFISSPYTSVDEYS

For experiment [3], the target named is rat Opioid Receptor, Non-selective Sodium (Na+) Binding, Oprm1 (gene 25601) (UniProt P33535). Put plainly: NVS_GPCR_rOpiate_NonSelectiveNa: NovaScreen (NVS) G Protein-Coupled Receptor Assay for rat Opioid Receptor, Non-selective Sodium (Na+) Binding (AID 2283311). Put shortly: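 Filtration radioligand binding on rat forebrain membrane preparations, read 1.5 h after dosing. Single-concentration 25 µM primary screen in duplicate, followed by singleton concentration series to 50 µM max for actives; DMSO baseline.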
Chain of rat Opioid Receptor, Non-selective Sodium (Na+) Binding, Oprm1 (gene 25601) (P33535 whole entry, looked up): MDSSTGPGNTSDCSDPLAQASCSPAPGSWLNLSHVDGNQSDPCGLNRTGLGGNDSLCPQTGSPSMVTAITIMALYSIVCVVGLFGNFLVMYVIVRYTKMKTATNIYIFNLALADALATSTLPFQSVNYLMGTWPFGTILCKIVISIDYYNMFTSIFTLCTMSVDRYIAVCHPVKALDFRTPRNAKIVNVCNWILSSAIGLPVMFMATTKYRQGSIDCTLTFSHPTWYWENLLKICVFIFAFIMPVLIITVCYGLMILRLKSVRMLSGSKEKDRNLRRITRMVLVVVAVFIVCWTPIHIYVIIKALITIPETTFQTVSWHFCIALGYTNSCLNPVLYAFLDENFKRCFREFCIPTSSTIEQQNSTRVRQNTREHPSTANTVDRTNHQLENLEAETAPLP

Experiment [4] deals with rat Somatostatin Receptor (SST), Sstr1 (gene 25033) (UniProt P28646). The experiment can be described thus: NVS_GPCR_rSST: NovaScreen (NVS) G Protein-Coupled Receptor Assay for rat Somatostatin Receptor (SST) (AID 2283314). Put shortly: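 Single-concentration duplicate screen (25 uM), then concentration-response up to 50 uM for chemicals passing a threshold such as 30% inhibition. Membranes came from rat forebrain. Binding was measured 1 h post-dose by filter radiodetection and scintillation, relative to DMSO.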
Chain of rat Somatostatin Receptor (SST), Sstr1 (gene 25033) (P28646 whole entry, looked up): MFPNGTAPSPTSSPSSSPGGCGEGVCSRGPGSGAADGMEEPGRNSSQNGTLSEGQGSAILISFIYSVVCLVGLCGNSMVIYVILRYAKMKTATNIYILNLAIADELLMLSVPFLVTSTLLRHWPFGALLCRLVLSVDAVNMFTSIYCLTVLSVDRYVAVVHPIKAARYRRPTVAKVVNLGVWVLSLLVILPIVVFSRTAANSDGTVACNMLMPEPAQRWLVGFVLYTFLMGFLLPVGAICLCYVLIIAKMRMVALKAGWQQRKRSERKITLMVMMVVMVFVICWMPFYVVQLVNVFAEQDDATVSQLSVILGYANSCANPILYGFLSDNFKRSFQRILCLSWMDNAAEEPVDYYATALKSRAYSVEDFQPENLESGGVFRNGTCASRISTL

Experiment [5] addresses Voltage-dependent N-type calcium channel subunit alpha-1B (Rattus norvegicus) (UniProt Q02294). The experiment can be described thus: NVS_IC_rCaChN: NovaScreen (NVS) Ion Channel Assay for rat Calcium Channel, Type N (CaChN) (AID 2283317).
Experiment [6] addresses rat Opioid Receptor, Non-selective Binding, Oprm1 (gene 25601) (UniProt P33535). The experiment can be described thus: NVS_GPCR_rOpiate_NonSelective: NovaScreen (NVS) G Protein-Coupled Receptor Assay for rat Opioid Receptor, Non-selective Binding (AID 2283318). The method, boiled down:
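Filter-based radioligand displacement using rat forebrain membrane preparations, measured 1.5 h post-dosing. Single-concentration duplicate screen at 25 uM, follow-up in concentration series; activity taken as signal loss relative to DMSO.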

Experiment [7] is described as follows: NVS_IC_rCaDHPRCh_L: NovaScreen (NVS) Ion Channel Assay for rat Calcium Channel, Type L, Dihydropyridine Site (CaDHPRCh_L) (AID 2283320). The method, boiled down:
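Rat cortex membrane preparation; dihydropyridine-site radioligand displacement read 1 h post-dose by filtration and scintillation. Primary single-point screen 25 uM in duplicate, then concentration series to 50 uM maximum; DMSO as negative control.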

The target in experiment [8] is Sodium channel protein type 1 subunit alpha (Rattus norvegicus) (UniProt P04774). Put plainly: NVS_IC_rNaCh_site2: NovaScreen (NVS) Ion Channel Assay for rat Sodium Channel, Site 2 (NaCh) (AID 2283322).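 Note: hit means loss of radioligand binding signal relative to DMSO so AC50 marks displacement.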 The method, boiled down: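 Initial duplicate single-point testing at 25 uM, followed by concentration-response runs for actives. Binding of radioligand to rat forebrain membranes quantified after 1 h via filter-based radiodetection.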

For experiment [9], the target named is rat Glutamate, AMPA Site (AMPA), Gria1 (gene 50592) (UniProt P19490). Put plainly: NVS_LGIC_rAMPA: NovaScreen (NVS) Ligand-Gated Ion Channel Assay for rat Glutamate, AMPA Site (AMPA) (AID 2283324). Put shortly: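 Screening at 25 uM in duplicate preceded concentration series reaching 50 uM for qualifying compounds. Radioligand displacement on rat forebrain membranes, 1 h, filter-based scintillation readout; reduced binding relative to DMSO.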
Chain of rat Glutamate, AMPA Site (AMPA), Gria1 (gene 50592) (P19490 whole entry, looked up): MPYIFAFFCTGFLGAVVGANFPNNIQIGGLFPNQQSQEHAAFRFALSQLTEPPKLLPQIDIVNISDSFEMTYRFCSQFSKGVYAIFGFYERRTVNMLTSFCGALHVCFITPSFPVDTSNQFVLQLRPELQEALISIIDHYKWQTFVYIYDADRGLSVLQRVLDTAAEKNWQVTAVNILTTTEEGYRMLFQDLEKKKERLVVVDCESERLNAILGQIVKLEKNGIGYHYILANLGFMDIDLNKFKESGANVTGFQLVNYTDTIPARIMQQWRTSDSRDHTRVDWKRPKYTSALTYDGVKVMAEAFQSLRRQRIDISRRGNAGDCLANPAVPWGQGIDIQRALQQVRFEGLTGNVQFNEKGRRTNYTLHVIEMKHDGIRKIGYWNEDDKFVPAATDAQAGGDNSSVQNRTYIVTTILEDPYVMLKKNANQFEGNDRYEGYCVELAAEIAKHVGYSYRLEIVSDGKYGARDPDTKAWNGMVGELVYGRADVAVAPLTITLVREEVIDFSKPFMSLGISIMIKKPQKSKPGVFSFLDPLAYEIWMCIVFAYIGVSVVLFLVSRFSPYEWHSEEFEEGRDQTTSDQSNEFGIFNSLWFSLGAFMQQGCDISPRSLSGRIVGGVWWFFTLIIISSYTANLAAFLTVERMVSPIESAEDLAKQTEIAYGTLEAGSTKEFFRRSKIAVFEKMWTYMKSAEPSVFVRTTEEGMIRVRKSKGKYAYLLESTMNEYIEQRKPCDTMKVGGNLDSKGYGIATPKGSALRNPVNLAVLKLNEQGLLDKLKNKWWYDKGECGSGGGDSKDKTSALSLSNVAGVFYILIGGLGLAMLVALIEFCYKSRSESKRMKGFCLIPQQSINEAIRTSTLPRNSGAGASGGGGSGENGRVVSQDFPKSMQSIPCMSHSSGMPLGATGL

Experiment [10] has as its target rat Vasopressin 1 Receptor (V1), Avpr1a (gene 25107) (UniProt P30560). The experiment can be described thus: NVS_GPCR_rV1: NovaScreen (NVS) G Protein-Coupled Receptor Assay for rat Vasopressin 1 Receptor (V1) (AID 2283316). Put shortly: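 Concentration-response up to 50 uM for chemicals passing a threshold such as 30% inhibition in an initial duplicate 25 uM screen. Displacement of radioligand from rat liver membranes measured after 1.5 h by filtration and scintillation.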

Experiment [11] deals with rat Neurokinin-1 Receptor (NK1), Tacr1 (gene 24807) (UniProt P14600). Put plainly: NVS_GPCR_rNK1: NovaScreen (NVS) G Protein-Coupled Receptor Assay for rat Neurokinin-1 Receptor (NK1) (AID 2283309). The method, boiled down:
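Competitive radioligand binding to NK1 in rat submaxillary membranes, 1 h incubation, filtration and scintillation read-out. Compounds first screened at 25 uM in duplicate, then concentration-response for actives; signal loss relative to DMSO.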

For experiment [12], the target named is bovine Gamma-Aminobutyric Acid Type A Receptor BDZ, alpha 1 site (GABARa1), GABRA1 (gene 780973) (UniProt P08219). The experiment can be described thus: NVS_LGIC_bGABARa1: NovaScreen (NVS) Ligand-Gated Ion Channel Assay for bovine Gamma-Aminobutyric Acid Type A Receptor BDZ, alpha 1 site (GABARa1) (AID 2283321). The method, boiled down: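 Bovine cortex membrane preparation, benzodiazepine site on GABA-A alpha1; specific radioligand displacement read after 0.75 h by filtration and scintillation. Screen at 25 uM, then singleton titrations up to 50 uM; DMSO baseline.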
Chain of bovine Gamma-Aminobutyric Acid Type A Receptor BDZ, alpha 1 site (GABARa1), GABRA1 (gene 780973) (P08219 whole entry, looked up): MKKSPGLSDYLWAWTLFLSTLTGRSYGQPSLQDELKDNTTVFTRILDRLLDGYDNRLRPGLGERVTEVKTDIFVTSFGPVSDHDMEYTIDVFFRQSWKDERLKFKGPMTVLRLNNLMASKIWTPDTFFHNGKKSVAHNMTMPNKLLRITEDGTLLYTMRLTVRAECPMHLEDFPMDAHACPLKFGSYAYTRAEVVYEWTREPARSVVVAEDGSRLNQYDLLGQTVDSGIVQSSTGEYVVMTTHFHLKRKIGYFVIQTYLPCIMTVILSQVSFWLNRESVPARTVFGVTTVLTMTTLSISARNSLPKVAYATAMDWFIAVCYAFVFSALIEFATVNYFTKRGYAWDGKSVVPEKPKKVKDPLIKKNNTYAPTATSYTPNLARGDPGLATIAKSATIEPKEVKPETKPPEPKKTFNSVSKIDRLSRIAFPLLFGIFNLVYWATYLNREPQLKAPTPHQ

Experiment [13] deals with bovine Gamma-Aminobutyric Acid Type A Receptor BDZ, alpha 5 site (GABARa5), GABRA5 (gene 523515) (UniProt Q08E50). The experiment can be described thus: NVS_LGIC_bGABARa5: NovaScreen (NVS) Ligand-Gated Ion Channel Assay for bovine Gamma-Aminobutyric Acid Type A Receptor BDZ, alpha 5 site (GABARa5) (AID 2283323). Put shortly:
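Tested first in duplicate at a single 25 uM, with hits re-run in concentration series to a 50 uM maximum. Bovine hippocampal membranes; specific radioligand displacement measured by filter scintillation counting 1 hr post-dose.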

For experiment [14], the target named is rat Thyrotropin Releasing Hormone Receptor (TRH), Trhr (gene 25570) (UniProt Q01717). Put plainly: NVS_GPCR_rTRH: NovaScreen (NVS) G Protein-Coupled Receptor Assay for rat Thyrotropin Releasing Hormone Receptor (TRH) (AID 2283329).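 Note: hit means lower bound tracer signal versus DMSO baseline.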 Put shortly:
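Competitive radioligand binding on rat forebrain membrane preparations, with filtration and scintillation readout after 4 h. Primary testing in duplicate at 25 uM; actives confirmed in concentration-response. DMSO defined baseline.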

Experiment [15] has as its target rat Gamma-Aminobutyric Acid Type A Receptor, Non-Selective (GABAR-NonSelective), Gabra1 (gene 29705) (UniProt P62813). Put plainly: NVS_LGIC_rGABAR_NonSelective: NovaScreen (NVS) Ligand-Gated Ion Channel Assay for rat Gamma-Aminobutyric Acid Type A Receptor, Non-Selective (GABAR-NonSelective) (AID 2283326). The method, boiled down:
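Compounds were first screened in duplicate at 25 uM, with actives run as singleton concentration series (max 50 uM). Binding of a radioligand to rat whole-brain GABA-A preparation was measured by filtration and scintillation counting after 1 h, DMSO baseline.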

Records with an inconclusive call do not appear. Activity calls are given as the source filed them. Rule for the calls: active = hit-call score of the fitted dose curve at least 0.9, where 1 is the maximum; inconclusive = response in the unintended direction; inactive = score below 0.9.

As a reminder, the AC50 is the concentration at which the activity in the assay is half-maximal.

Chain of rat Glutamate Metabotropic Receptor 5 (MGluR5), Grm5 (gene 24418) (P31424 whole entry, looked up): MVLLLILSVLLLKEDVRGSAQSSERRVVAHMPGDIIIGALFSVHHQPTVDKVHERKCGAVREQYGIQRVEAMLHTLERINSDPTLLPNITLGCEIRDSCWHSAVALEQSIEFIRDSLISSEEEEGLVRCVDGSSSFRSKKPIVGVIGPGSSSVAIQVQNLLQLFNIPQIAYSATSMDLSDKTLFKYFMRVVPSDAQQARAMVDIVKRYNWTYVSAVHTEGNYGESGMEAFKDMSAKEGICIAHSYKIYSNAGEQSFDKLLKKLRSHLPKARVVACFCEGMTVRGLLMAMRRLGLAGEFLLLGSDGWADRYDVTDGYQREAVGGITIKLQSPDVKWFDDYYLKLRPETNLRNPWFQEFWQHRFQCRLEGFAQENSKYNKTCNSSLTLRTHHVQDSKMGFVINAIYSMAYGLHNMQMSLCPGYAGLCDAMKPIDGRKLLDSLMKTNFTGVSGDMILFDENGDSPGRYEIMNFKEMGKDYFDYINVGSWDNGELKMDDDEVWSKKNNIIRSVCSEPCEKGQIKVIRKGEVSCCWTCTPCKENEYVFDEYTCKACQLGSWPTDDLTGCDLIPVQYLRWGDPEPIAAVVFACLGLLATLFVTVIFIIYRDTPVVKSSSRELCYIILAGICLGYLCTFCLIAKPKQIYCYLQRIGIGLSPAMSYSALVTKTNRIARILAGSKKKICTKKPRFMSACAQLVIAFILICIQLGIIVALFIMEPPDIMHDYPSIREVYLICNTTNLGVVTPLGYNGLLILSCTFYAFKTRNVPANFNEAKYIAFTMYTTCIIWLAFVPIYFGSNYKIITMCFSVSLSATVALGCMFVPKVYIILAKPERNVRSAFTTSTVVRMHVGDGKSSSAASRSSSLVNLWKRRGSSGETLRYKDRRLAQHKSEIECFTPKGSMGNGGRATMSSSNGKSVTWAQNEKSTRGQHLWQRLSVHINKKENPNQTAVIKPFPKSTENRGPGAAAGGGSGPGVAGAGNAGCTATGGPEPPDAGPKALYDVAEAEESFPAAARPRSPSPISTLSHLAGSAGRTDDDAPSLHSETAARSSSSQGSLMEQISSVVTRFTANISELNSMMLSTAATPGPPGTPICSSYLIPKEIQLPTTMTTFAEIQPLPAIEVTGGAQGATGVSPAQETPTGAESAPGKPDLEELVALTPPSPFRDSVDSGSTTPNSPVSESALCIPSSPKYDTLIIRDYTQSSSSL
Chain of rat Opioid Receptor, Non-selective Binding, Oprm1 (gene 25601) (P33535 whole entry, looked up): as the sequence (P33535 whole entry, looked up) above
Chain of rat Neurokinin-1 Receptor (NK1), Tacr1 (gene 24807) (P14600 whole entry, looked up): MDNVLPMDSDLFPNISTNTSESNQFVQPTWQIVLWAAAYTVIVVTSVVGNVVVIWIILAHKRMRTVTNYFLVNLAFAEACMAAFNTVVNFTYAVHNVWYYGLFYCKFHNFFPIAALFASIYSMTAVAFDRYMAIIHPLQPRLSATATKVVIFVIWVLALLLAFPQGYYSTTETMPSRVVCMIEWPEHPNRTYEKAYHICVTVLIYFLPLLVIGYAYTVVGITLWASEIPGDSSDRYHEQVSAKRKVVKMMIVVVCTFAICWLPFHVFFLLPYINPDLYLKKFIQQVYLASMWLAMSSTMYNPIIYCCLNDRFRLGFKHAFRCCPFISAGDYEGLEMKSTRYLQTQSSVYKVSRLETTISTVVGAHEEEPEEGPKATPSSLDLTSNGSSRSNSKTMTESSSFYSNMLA
Chain of rat Vasopressin 1 Receptor (V1), Avpr1a (gene 25107) (P30560 whole entry, looked up): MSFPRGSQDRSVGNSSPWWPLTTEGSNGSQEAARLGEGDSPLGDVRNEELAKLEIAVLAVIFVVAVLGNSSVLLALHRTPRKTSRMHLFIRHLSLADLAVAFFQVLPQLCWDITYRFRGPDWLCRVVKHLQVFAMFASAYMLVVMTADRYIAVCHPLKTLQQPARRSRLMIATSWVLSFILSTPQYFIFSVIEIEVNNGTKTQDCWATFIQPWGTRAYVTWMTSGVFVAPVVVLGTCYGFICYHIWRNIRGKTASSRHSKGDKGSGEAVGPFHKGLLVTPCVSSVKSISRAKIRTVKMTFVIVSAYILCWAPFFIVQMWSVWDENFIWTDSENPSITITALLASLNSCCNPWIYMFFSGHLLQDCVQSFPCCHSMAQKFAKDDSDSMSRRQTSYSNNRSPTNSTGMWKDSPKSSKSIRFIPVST

Take `CCC[CH2][Sn]([Cl])([CH2]CCC)[CH2]CCC`: the concentration at half-maximal activity (AC50) was 25 µM (active) in experiment [1]; 1.43 µM (active) in [2]; 8.92 µM (active) in experiment [3]; 3.98 µM (active) in experiment [6]; 11.6 µM (active) in experiment [7]; 17.7 µM (active) in [8]. Further, the compound was called inactive in experiment [4], in [5] and in experiment [9].

As to `N#CC(Br)Br`, the call in experiment [2] was inactive.

For `C1=Cc2cccc3cccc1c23`, the AC50 in experiment [10] is 1.11 µM (active).

For the compound `C[C@]12C=CC3=C4CCC(=O)C=C4CC[C@H]3[C@@H]1CC[C@@H]2O`, the AC50 in experiment [11] is 25 µM (active); in experiment [12], 20.5 µM (active); in experiment [13], 40.7 µM (active). In experiment [14], the result was inactive.

With `CCCCCCCCOC(=O)c1ccc(C(=O)OCCCCCCCC)c(C(=O)OCCCCCCCC)c1`, in experiment [4], the half-maximal activity concentration (AC50) is 0.326 µM (active).

Consider `CCCCCCCCn1sccc1=O`, for which the outcome in experiment [2] and in [9] was inactive. The values for the concentration at half-maximal activity (AC50) in [3], in [7] and in [8] were 32.5 µM (active), 18 µM (active) and 31.5 µM (active), respectively.

As to `ClC1=C(Cl)C2(Cl)C3C(Cl)C=CC3C1(Cl)C2(Cl)Cl` (stereo not given), in experiment [5], the outcome was inactive.

As for `CCOc1cccc(C2(N3CCN(c4ccccc4)CC3)CCC(C)CC2)c1` (stereo not given), the result in experiment [5] was inactive.

Regarding `Cn1cc(-c2ccccc2)c(=O)c(-c2cccc(C(F)(F)F)c2)c1`, the compound was classed as inactive in [1].

Take `O=C(N[C@H](c1ccccc1)[C@@H]1CN2CCC1CC2)c1c(Cl)ccc(C(F)(F)F)c1Cl`: the AC50 in [11] was 37.5 µM (active); in [2], 28.9 µM (active); in experiment [3], 37.5 µM (active); in experiment [6], 9.3 µM (active); in experiment [8], 0.113 µM (active); in experiment [15] it was 0.238 µM (active).

The values above are taken from PubChem BioAssay (EPA / NIEHS).
